Results published in PMC4336329 (PLoS ONE, 2015).
The campaign covered roughly 310,000 compounds. About 14,000 (4.5%) showed an effect of 50% or more. The effect is printed as a negative number. This excerpt belongs to a sample that is enriched for strong results.

These compounds were tested against human ether-à-go-go-related gene (hERG) potassium channel (human, UniProt Q12809) (assay: primary screen, population patch clamp on CHO cells stably expressing hERG; higher = less effect of the substance).
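Note: peak tail current of the secondary pulse compared with the same well before compound.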

human ether-à-go-go-related gene (hERG) potassium channel, sequence (Q12809 whole entry, looked up): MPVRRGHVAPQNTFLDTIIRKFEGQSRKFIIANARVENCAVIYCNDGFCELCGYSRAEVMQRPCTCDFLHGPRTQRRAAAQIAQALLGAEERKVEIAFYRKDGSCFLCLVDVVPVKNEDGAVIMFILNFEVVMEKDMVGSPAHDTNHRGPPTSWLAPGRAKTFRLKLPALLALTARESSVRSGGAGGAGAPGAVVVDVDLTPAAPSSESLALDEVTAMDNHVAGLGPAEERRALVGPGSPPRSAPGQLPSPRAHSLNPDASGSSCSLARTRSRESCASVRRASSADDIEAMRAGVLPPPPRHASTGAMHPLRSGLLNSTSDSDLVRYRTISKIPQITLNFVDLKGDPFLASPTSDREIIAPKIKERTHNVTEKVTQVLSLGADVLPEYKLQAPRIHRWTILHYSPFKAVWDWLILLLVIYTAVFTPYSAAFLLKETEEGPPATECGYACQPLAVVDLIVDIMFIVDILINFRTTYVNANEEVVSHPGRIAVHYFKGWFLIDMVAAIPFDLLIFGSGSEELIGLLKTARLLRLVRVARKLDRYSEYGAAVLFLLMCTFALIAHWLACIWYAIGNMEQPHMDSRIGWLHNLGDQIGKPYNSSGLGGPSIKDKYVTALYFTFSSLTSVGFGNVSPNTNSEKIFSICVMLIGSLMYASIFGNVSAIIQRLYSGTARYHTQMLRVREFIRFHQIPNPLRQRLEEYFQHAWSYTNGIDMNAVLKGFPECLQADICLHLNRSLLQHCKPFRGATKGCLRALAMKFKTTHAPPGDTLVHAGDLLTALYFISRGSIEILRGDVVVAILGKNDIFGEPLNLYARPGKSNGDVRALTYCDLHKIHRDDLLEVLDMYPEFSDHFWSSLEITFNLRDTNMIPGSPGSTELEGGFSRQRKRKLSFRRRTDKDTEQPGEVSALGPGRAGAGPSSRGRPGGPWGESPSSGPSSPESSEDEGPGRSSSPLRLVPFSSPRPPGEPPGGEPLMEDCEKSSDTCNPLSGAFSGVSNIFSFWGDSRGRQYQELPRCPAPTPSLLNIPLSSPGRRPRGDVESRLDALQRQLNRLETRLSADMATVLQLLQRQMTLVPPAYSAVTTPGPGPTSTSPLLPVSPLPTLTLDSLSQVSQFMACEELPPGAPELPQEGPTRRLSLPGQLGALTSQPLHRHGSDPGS

Compound	hERG current change (%, negative = inhibition) at 10uM [%]
C=CCNc1ncnc2c1cnn2-c1ccc(C)cc1C	3.76
CCN(CC)C(=O)Oc1cc2c(-c3cc4cccc(OC)c4o3)cc(=O)oc2cc1C	9.85
CCCCC/S(CC1CC1(Cl)Cl)=N\S(=O)(=O)c1ccc(C)cc1 (centres unmarked)	15.8
CCCn1c(=N)c(C#N)cc2c(=O)n3ccccc3nc21	-9.89
COc1ccc(S(=O)(=O)Cc2ccc(C(=O)NCCc3ccc(S(N)(=O)=O)cc3)o2)cc1	10.1
Cc1nc2c(C#N)cnn2c2c1CCN2CC1CCCO1 (centres unmarked)	-51.7
CCN1CCN(c2ccc(S(=O)(=O)N3CCCCC3)cc2NC(=O)C(C)Oc2ccc(F)cc2)CC1 (centres unmarked)	-72.7
Cc1ccc2c(c1)N(C(=O)CCC(=O)NCCCN1CCC(Cc3ccccc3)CC1)CCO2	-77.1
COc1ccc(-c2cc(C#N)nc(N3CCN(c4ccccc4)CC3)n2)cc1	3.41
COc1ccc(C2C(C(=O)c3cccs3)=C(O)C(=O)N2c2nnc(C)s2)cc1OC (centres unmarked)	1.32
COc1cccc(C(C(=O)NC2CCCC2)N(C(=O)c2ccco2)c2ccc(-n3cnnn3)c(C)c2)c1OC (centres unmarked)	8.33
COc1cc(NC(=O)C2CCCCC2)c(OC)cc1NC(=O)CN1CCCCC1	-12
Cc1cc(C)cc(OCC(=O)Nc2ccc(N3CCOCC3)cc2N2CCOCC2)c1	-6.54
CCN(Cc1ccccc1)S(=O)(=O)c1ccc(C(=O)N(CCCN(C)C)c2nc3c(F)cccc3s2)cc1.Cl	-66.3
C=CCN(CC=C)C(=S)NC(=O)/C=C/c1ccc(C)cc1	8.14
CC[C@@]1(O)C(=O)OCc2c1cc1n(c2=O)Cc2cc3c(CN(C)C)c(O)ccc3nc2-1.Cl	13.6
Cl.Clc1ccccc1C(c1nnnn1Cc1ccco1)N1CCN(Cc2ccco2)CC1 (centres unmarked)	-27.6
Cc1ccc(C(=O)N2CCN(CCNC(=O)C(=O)NC(C)C)CC2)cc1	9.12
COc1ccc(O)c(C(=O)/C=C/c2cc3ccccc3o2)c1	7.22
Cc1ccc2nc(N/C(=N/S(=O)(=O)c3cccs3)c3ccccc3Cl)sc2c1	-7.11
Cc1ccc(S(=O)(=O)NCCC(=O)NC2CCCCC2C)cc1 (centres unmarked)	3.4
Cc1ccc(C(=O)N2CCCC(C(=O)c3ccc(Oc4ccccc4)cc3)C2)cn1 (centres unmarked)	-41
CN(CC(=O)Nc1c(Cl)cccc1Cl)C(=O)Cc1cccs1	2.98
C[C@@H](CSc1ccc(Br)cc1)CN1CC[C@H](O)CCC1=O	-12
Cc1cc(C)cc(NC(=O)C2C3C=CC4(O3)C2C(=O)N(CCN2CCCCC2)C4C(=O)NC2CCCCC2)c1 (centres unmarked)	-40.3
COc1cc2c(c(OC)c1OC)-c1c(cc(OC)c(OC)c1OC)C[C@](C)(O)[C@@H](C)C2	-73.7
